The values that follow come from PubChem BioAssay (NCATS).

Where “and” joins values, the source holds several entries; their conditions need not be identical. Identical values can stand only once. Results filed as inconclusive are left out. Calls of active or inactive are those of the source. Unless noted, calls come from the whole dose curve; as a rule, active = well fitted curve in the direction sought with a large enough effect; inconclusive = small, poorly fitted or top-dose-only effect, or another doubt; inactive = no such curve, though single readings can be large; an effect the other way counts as inactive or inconclusive.

Assay [1] is described as follows: qHTS Assay for Lipid Storage Modulators (AID 1519; calls by dose curve; note: potency is the fitted concentration of half-maximal effect; for activity change, negative = inhibition: % is set by controls: 0 for no effect and ±100 for the full control effect). The following applies: Drosophila S3 cells, BODIPY lipid droplet/cell ratio, laser cytometry, cells loaded with oleic acid. In outline:
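Cells seeded at 5,000 per well were treated with compounds over a concentration series and loaded with oleic acid (400 uM, as added). Lipid droplet fluorescence (488 nm excitation, 500-530 nm channel) was read by laser-scanning cytometry and normalized to 20 uM Triacsin C.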
In general terms: qHTS replaces the single test concentration by a dilution series.

A short description of assay [2]: qHTS for differential inhibitors of proliferation of Plasmodium falciparum line 7G8 (AID 1815).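 For activity change, negative = inhibition: plate controls were vehicle wells for no effect and reference inhibitor wells for full effect.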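 Note: parasite growth measured after three days of incubation.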 Note: potency is the fitted concentration of half-maximal effect. The following applies: Plasmodium falciparum 7G8 proliferation inhibition; series mostly up to 28.7 µM.
Assay [3] can be described thus: qHTS for differential inhibitors of proliferation of Plasmodium falciparum line GB4 (AID 1816).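 For activity change, negative = inhibition: 0% = vehicle DMSO and -100% = reference inhibitor.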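 Note: parasite growth measured after 72 h incubation.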 Note: potency is the fitted concentration of half-maximal effect. The following applies: Potency: Plasmodium falciparum GB4 proliferation inhibition; series mostly up to 28.7 µM.
A short description of assay [4]: qHTS for differential inhibitors of proliferation of Plasmodium falciparum line 3D7 (AID 1876). Note: potency is the fitted concentration of half-maximal effect. The following applies: P. falciparum 3D7 proliferation inhibition; series mostly up to 28.7 µM.
Assay [5] can be described thus: qHTS for differential inhibitors of proliferation of Plasmodium falciparum line D10 (AID 1877).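 For activity change, negative = inhibition: plate controls were vehicle wells for no effect and reference inhibitor wells for full effect.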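 Note: parasites grown with compound for 72 h before DNA staining.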 Note: potency is the fitted concentration of half-maximal effect. The following applies: series mostly up to 28.7 µM.
Assay [6] can be described thus: qHTS for differential inhibitors of proliferation of Plasmodium falciparum line W2 (AID 1883).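 For activity change, negative = inhibition: 0% = vehicle wells and -100% = control inhibitor wells.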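 Note: parasites grown with compound for 72 h before lysis and staining.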 Note: potency is the fitted concentration of half-maximal effect. The following applies: Potency: Plasmodium falciparum W2 proliferation inhibition; series mostly up to 28.7 µM.
Assay [7] can be described thus: qHTS for differential inhibitors of proliferation of Plasmodium falciparum line HB3 (AID 1886).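 For activity change, negative = inhibition: plate controls were vehicle for no effect and reference inhibitor for full effect.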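 Note: parasites grown with compound for 72 h before SYBR Green readout.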 Note: potency is the fitted concentration of half-maximal effect. The following applies: Potency: Plasmodium falciparum HB3 proliferation inhibition; series mostly up to 28.7 µM.
For assay [8], the target named is Alpha-galactosidase A (Homo sapiens) (UniProt P06280). Put plainly: Counterscreen for Glucocerebrosidase Inhibitors: qHTS Assay for Human alpha-Galactosidase at pH 4.5 (AID 992). Note: 0% is about no effect. The following applies: purified enzyme, fluorogenic substrate; series mostly up to 76.9 µM. In outline: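 Quantitative HTS: compounds tested from 0.7 nM up to 77 uM against 2 nM enzyme with 80 uM 4-MU alpha-D-galactopyranoside. The 20 min room-temperature reaction is stopped with 1M NaOH/1M glycine, pH 10.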
Alpha-galactosidase A (Homo sapiens), sequence (P06280 whole entry, looked up): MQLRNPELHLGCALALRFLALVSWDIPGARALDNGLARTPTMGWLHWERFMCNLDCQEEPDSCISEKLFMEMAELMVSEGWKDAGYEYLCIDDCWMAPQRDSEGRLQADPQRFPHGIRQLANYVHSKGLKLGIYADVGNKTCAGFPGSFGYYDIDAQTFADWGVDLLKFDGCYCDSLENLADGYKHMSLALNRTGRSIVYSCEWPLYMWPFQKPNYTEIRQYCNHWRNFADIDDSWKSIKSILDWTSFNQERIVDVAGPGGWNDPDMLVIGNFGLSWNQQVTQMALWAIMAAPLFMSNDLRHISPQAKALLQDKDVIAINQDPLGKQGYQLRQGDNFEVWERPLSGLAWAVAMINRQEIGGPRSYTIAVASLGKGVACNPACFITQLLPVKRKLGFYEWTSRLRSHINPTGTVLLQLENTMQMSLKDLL
Background: The purpose of a counterscreen is to sort out artefacts and off-target activity.

In assay [9] the target is alpha-glucosidase (Oryza sativa, rice) (UniProt Q653V4). The assay can be described thus: Counterscreen for Glucocerebrosidase Inhibitors: qHTS Assay for Rice alpha-Glucosidase at pH 5.0 (AID 997).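 Note: 0% = full activity with enzyme and -100% = basal without enzyme.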 The following applies: rice alpha-glucosidase enzyme activity; series mostly up to 76.9 µM. The gist of the method:
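Rice alpha-glucosidase (4 nM final) with 400 uM 4-methylumbelliferyl-alpha-D-glucopyranoside in citrate buffer pH 5.0, 20 min at room temperature, stopped at pH 10; fluorescence 365/440 nm, compounds 0.7 nM–77 uM, AC50 from Hill fits.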

Assay [10] concerns the target Alpha-galactosidase (Coffea arabica) (UniProt Q42656). Put plainly: Counterscreen for Glucocerebrosidase Inhibitors: qHTS Assay for Coffee Bean alpha-Galactosidase at pH 5.9 (AID 998).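 Note: plate controls were uninhibited enzyme for no effect and no-enzyme basal signal for full effect.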 The following applies: coffee bean alpha-galactosidase enzyme assay; series mostly up to 76.9 µM. The gist of the method:
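Green coffee bean enzyme (2 nM final) was incubated with compounds (0.7 nM–77 uM) and 4-methylumbelliferyl alpha-D-galactopyranoside (80 uM) in citrate buffer pH 5.9, 20 min at room temperature. High-pH stop; fluorescence 365/440 nm; AC50 from Hill fits.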

The target of assay [11] is DNA repair nuclease/redox regulator APEX1 (Homo sapiens) (UniProt P27695). Put plainly: qHTS Validation Assay for Inhibitors of the Human Apurinic/apyrimidinic Endonuclease 1 (APE1) (AID 1705;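 note: TAMRA fluorescence gain over two minutes as APE1 cuts a quenched THF abasic duplex; % is set by controls: 0 for no effect and ±100 for the full control effect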). The following applies: purified APE1 endonuclease activity, fluorescence, titration; series mostly up to 57.1 µM. In outline:
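Human APE1 was preincubated with compound for 15 min at room temperature, then 50 nM (final) THF-abasic double-stranded DNA substrate bearing 5'-TAMRA and 3'-BHQ-2 was added. Incision-driven fluorescence rise (ex 525/em 598 nm) was read kinetically.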

The nature of assay [12]: Counterscreen for APE1 Inhibitors: Fluorescent Dye Displacement Validation Assay (AID 1707).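 Note: plate controls were ThO with dsDNA and no compound for no effect and ThO without dsDNA for full effect.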 The following applies: fluorescent dye displacement from DNA; series mostly up to 57.1 µM. In outline: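 Compounds are scored by their ability to displace Thiazole Orange (250 nM) from a 50 nM TAMRA-tagged duplex bearing a tetrahydrofuran abasic site. Buffer is 50 mM Tris-HCl pH7.5, 50mM NaCl, 2 mM MgCl2, 0.01% Tween-20.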

The target in assay [13] is Endonuclease 4 (Escherichia coli (strain K12)) (UniProt P0A6C1). The assay can be described thus: Counterscreen for APE1 Inhibitors: qHTS Validation Assay for Inhibitors of Endonuclease IV (AID 1708). Note: % is set by controls: 0 for no effect and ±100 for the full control effect. The following applies: E. coli endonuclease IV, DNA cleavage fluorescence; series mostly up to 57.1 µM. The gist of the method:
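Concentration-response counterscreen run identically to the APE1 assay: 15 min room-temperature preincubation of 2 nM enzyme with compound, reaction started with 50 nM quenched abasic DNA, progress taken from kinetic fluorescence.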

Assay [14] is described as follows: qHTS for differential inhibitors of proliferation of Plasmodium falciparum line Dd2 (AID 1882).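 For activity change, negative = inhibition: plate controls were DMSO vehicle for no effect and 0.29 µM artemisinin for full effect.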 Note: nearly all actives have a fitted effect of over 65% in size. Note: potency is the fitted concentration of half-maximal effect. The following applies: Potency: Plasmodium falciparum Dd2 proliferation inhibition; series mostly up to 28.7 µM. In outline: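 Dd2-infected erythrocytes (0.3% parasitemia, 2.5% hematocrit final) incubated with compound 72 h at 37 C, 5% CO2; lysed with saponin/Triton buffer containing SYBR Green I, incubated overnight in the dark, then read by fluorescence (485/535 nm). Normalized to 0.29 uM artemisinin and DMSO.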

Assay [15] in a line: Validation of Assay for Modulators of Lamin A Splicing (AID 1459; active = well fitted curve in the direction sought with a large enough effect in the signal ratio; the % refers to the signal ratio;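 note: cells exposed to compound for two days before reading; 0% is about no effect; ratio rise marks activators and ratio drop marks inhibitors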). The following applies: Lamin A splicing dual RFP/GFP fluorescence reporter; series mostly up to 9.22 µM. The gist of the method:
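S3 HeLa cells stably expressing a lamin A-EGFP splicing minigene and DsRed2 were seeded at 600 cells/well in Opti-MEM with 2% FBS, pin-dosed, and incubated 48 hrs at 37 °C, 5% CO2. Laser-scanning cytometry (488 nm) gave GFP/RFP total intensity ratio.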

Where [16] appears, read: measured here: cell count channel max response.
The mark [17] stands for this setting: measured here: lipid channel max response.

DNA repair nuclease/redox regulator APEX1 (Homo sapiens), sequence (P27695 whole entry, looked up): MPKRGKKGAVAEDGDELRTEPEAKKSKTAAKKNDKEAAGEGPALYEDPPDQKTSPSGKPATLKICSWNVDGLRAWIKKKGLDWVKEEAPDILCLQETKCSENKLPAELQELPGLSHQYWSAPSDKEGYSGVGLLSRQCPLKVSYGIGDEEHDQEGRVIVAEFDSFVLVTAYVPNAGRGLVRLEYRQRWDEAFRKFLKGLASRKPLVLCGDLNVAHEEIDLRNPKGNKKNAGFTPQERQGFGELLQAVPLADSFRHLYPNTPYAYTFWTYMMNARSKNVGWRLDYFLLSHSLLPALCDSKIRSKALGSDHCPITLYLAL
Alpha-galactosidase (Coffea arabica), sequence (Q42656 whole entry, looked up): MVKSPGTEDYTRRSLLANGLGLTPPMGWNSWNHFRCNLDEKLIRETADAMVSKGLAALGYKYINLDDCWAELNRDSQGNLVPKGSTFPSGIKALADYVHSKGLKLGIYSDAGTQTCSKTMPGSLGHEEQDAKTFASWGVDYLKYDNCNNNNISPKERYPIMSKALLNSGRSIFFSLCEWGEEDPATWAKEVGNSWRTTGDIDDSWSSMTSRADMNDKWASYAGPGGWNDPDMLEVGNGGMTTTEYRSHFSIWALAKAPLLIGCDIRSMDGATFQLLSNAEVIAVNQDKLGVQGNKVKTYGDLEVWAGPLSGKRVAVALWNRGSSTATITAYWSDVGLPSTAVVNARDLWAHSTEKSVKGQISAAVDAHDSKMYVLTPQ

Consider `CNC(=O)Oc1ccc2c(c1)[C@]1(C)CCN(C)[C@@H]1N2C`, for which, in [1] (at 57.5 µM (top of the series)), the activity change, negative = inhibition was 0.848% (inactive). Besides, the max response is -15.1% in assay [1] (setting [16]) and -15.5% in assay [1] (setting [17]). Also, the Potency was 5.01 µM (active) in assay [2]; 3.98 µM (active) in [3]; 4.47 µM (active) in assay [4]; 4.47 µM (active) in assay [5]; 7.08 µM (active) in [6]; 5.01 µM (active) in assay [7].
On to `CCCCCCCCCCCCCCCC[n+]1ccccc1`, for which the Potency in assay [1] is 10 µM (active). The max response in assay [1] (setting [16]) is -21.8%; in [1] (setting [17]), -114%.
For `COC(=O)C1=CCCN(C)C1`, the compound was called inactive in assay [8], in assay [9], in assay [10], in assay [11], in assay [12] and in assay [13]. For the same compound, the activity change, negative = inhibition was 0.438% (inactive) in [1] (at 25.7 µM (top of the series)); 7.06% (inactive) and -4.88% (inactive) in [1] (at 57.5 µM (top of the series)). Moreover, the max response was 20.3% and 3.22% and -69.9% in [1] (setting [16]); 21.3% and 16.2% and -73.3% in [1] (setting [17]). The Potency result in [2], in assay [3], in assay [4], in assay [5], in assay [14] and in assay [7] was “inactive” each time.
Turning to `O=C(O)c1nn(Cc2ccc(Cl)cc2Cl)c2ccccc12`, the compound was classed as inactive in [8], in assay [9], in assay [10], in assay [15], in assay [11] and in [12]. The outcome in [13] was inactive. The activity change, negative = inhibition in assay [1] (at 57.5 µM (top of the series)) was -2.04% (inactive). The results for the max response in assay [1] (setting [16]) and in [1] (setting [17]) were 45.4% and 43.5%, respectively. The Potency entry in [2], in [3], in assay [4], in [5], in assay [14] and in [6] was “inactive” in each case. For the same compound, the Potency entry in [7] was “inactive”.
Consider `CC(N)C(=O)OC(C)(C)Cc1ccc(Cl)cc1` (stereo not drawn), for which the compound was called inactive in assay [15], in assay [11] and in assay [12]. Further, in [1] (at 57.5 µM (top of the series)), the activity change, negative = inhibition is 9.94% (inactive). The max response was determined as 6.48% in [1] (setting [16]) and 18.3% in assay [1] (setting [17]). For the same compound, the Potency in assay [2] is 5.62 µM (active); in assay [3], 1 µM (active); in [14], 5.62 µM (active); in [6] it was 1.41 µM (active); in assay [7] it was 14.1 µM (active). Further, the Potency entry in assay [5] is “inactive”.
Regarding `CCC(=O)O[C@H]1CC[C@H]2[C@@H]3CCC4=CC(=O)CC[C@]4(C)[C@H]3CC[C@]12C`, the activity change, negative = inhibition in assay [1] (at 25.7 µM (top of the series)) was 0.757% (inactive). For the same compound, the values for the max response in assay [1] (setting [16]) and in [1] (setting [17]) were 2.96% and 3.14%, respectively.
Consider `c1ccc2nc(N3CCNCC3)ccc2c1`, for which the compound was called inactive in [8], in assay [9], in assay [11] and in assay [12]. The activity change, negative = inhibition in assay [1] (at 25.7 µM (top of the series)) was -1.91% (inactive); in [1] (at 57.5 µM (top of the series)) it was 4.37% (inactive) and 6.17% (inactive). Further, the max response in [1] (setting [16]) is -6.47% and 8.94% and 1.83%; in assay [1] (setting [17]) it was -9.05% and 14.3% and 11.9%. Further, the Potency in assay [2] is 7.94 µM (active); in assay [3], 11.2 µM (active); in assay [6], 7.08 µM (active). In addition, the Potency result in [5] and in assay [7] was “inactive” throughout.
